Measured values reported in PubChem BioAssay AID463173 (ICCB-Longwood Screening Facility, Harvard Medical School, 2010).
Among all 52,000 compounds or so, about 4,300 (8.3%) were called active. No stated cut-off is given here; in the data, active means survival mostly below about 52% (no sharp cut-off); inactive means mostly above about 56%. The list comes from a sample in which actives are over-represented; it also holds similar structures and randomly drawn compounds.

These compounds were tested on DeltatarO mutant (assay: S. aureus survival, RN4220 and DeltatarO strains – OD600, teichoic acid synthesis inhibitors, primary screen (AID 463173)). Conditions: S. aureus RN4220 wild type/DeltatarO growth, OD600, 18 h, stronger effect = lower value, screened at 18.75 µg/mL (by protocol).

SMILES	survival
COc1ccc(N2CCN(c3ncnc4c3nnn4C)CC2)cc1	0% (active)
CC(=O)c1ccc(N2CCN(C(=O)C3CCN(S(=O)(=O)c4cccc5nonc45)CC3)CC2)cc1	79% (inactive)
Cc1ccccc1C(=O)Nc1c(C(=O)Nc2cccc(F)c2)oc2ccccc12	46% (active)
N#CC1=C(N)NC(SCC(=O)Nc2ccc(Br)cc2)=C(C#N)C12CCCCC2	12% (active)
CCOC(=O)N1CCC(NC(=O)c2cnn(-c3cccc(C)c3)c2-n2cccc2)CC1	85% (inactive)
CS(=O)(=O)c1ccc2nc(NC(=O)c3ccccc3)sc2c1	81% (inactive)
Cc1c(Cl)cccc1NC(=O)Cn1cnc2nc3c(cc2c1=O)CCCC3	126% (inactive)
Cc1nn(CCC(=O)N2CCN(c3ccccc3)CC2)c(C)c1S(=O)(=O)N1CCCC1	-5% (active)
Cc1ccc2c(CC(=O)Nc3cccc(Cl)c3C)coc2c1	100% (inactive)
COc1cc(NC(=O)c2noc3c2CCc2ccccc2-3)cc(OC)c1OC	88% (inactive)
CCc1cccc(C)c1NC(=O)CSc1nc(C)cc(C)c1C(=O)Nc1ccccc1	44% (inactive)
CCCSc1ncc(Cl)c(C(=O)Nc2c(C(=O)c3ccc(F)cc3)oc3ccccc23)n1	44% (active)
Cc1ccc(NC(=O)Cn2ncn3c(cc4ccccc43)c2=O)cc1C	73% (inactive)
CC(=O)c1ccc(NC(=O)c2nc(-c3ccccc3)n(-c3ccc(C)cc3)n2)cc1	60% (inactive)
Cc1ccc(C)c(Cn2c(-c3cccs3)nc3ccccc32)c1	-3% (active)
O=C(Nc1ccc(C(=O)OCc2cc(=O)n3c4c(sc3n2)CCCC4)cc1)c1ccccc1	25% (active)
COc1ccc(-c2noc(CNC(=O)c3ccco3)n2)cc1	87% (inactive)
COc1ccccc1CNS(=O)(=O)c1cnc(N)nc1	89% (inactive)
O=C(Nc1ccc(OC(F)(F)F)cc1)C1CCN(S(=O)(=O)c2ccc3[nH]c(=O)ccc3c2)CC1	92% (inactive)
CCOC(=O)CNS(=O)(=O)c1cc(-c2nnc(Nc3cccc(O)c3)c3ccccc23)ccc1C	39% (active)
COc1ccc(C(=O)Nc2cccc(C(=O)OCc3cc(=O)n4nc(C5CC5)sc4n3)c2)cc1	115% (inactive)
COc1ccc(CCNC(=O)CCn2c(=O)c3cccn3c3cccnc32)cc1OC	82% (inactive)
COc1ccc2nc(N3CCN(C(=O)c4ccco4)CC3)sc2c1	88% (inactive)
O=C(Nc1ccc(F)cc1)c1cccc(N2CCCS2(=O)=O)c1	70% (inactive)
Cc1cc(=O)n(CC(=O)Nc2cccc([N+](=O)[O-])c2)c(-n2nc(C)cc2C)n1	95% (inactive)
CCOc1ccc(C(=O)Nc2nc(-c3ccc(Br)cc3)ns2)cc1	76% (inactive)

SMILES	survival
CN1CCN(C(CNC(=O)C(=O)Nc2ccccc2C#N)c2ccc3c(c2)OCO3)CC1 (configuration not stated)	73% (inactive)
Cc1cccc(C)c1NC(=O)c1csc2c1CCCC2	90% (inactive)
COC(=O)c1ccccc1NC(=O)[C@H]1O[C@@H]2OC(C)(C)O[C@@H]2[C@H]2OC(C)(C)O[C@H]21	95% (inactive)
CCOc1cccc2cc(-c3nc(-c4ccc(Cl)cc4)c(C)s3)c(=O)oc12	105% (inactive)
CCn1c(SCC(=O)Nc2cc(Cl)ccc2OC)nc2c([nH]c3ccccc32)c1=O	101% (inactive)
CCOc1ccc(-c2cc(C)n3nc(C(=O)Nc4cc(Cl)ccc4O)cc3n2)cc1	62% (inactive)
CCC1=Nc2cc(C(=O)NC3CCC(C)CC3)ccc2Sc2ccc(C)cc21 (configuration not stated)	39% (active)
Cc1cccc(-c2nc3c4ccccc4nc(N4CCN(c5ccc(F)cc5)CC4)n3n2)c1	65% (inactive)
Cc1cn2c(=O)cc(COC(=O)c3cccc(NC(=O)c4ccc(C(C)(C)C)cc4)c3)nc2s1	103% (inactive)
CCc1cccc(CC)c1NC(=O)Cc1csc(C)n1	42% (active)
N#Cc1nc(COc2cccc(Cl)c2)oc1NCCc1ccccc1	39% (active)
CCCn1c(=NC(=O)c2cc3ccccc3o2)c(C(=O)OCC)cc2c(=O)n3ccccc3nc21	27% (active)
Cc1ccc(N2C(=O)CCSC23C(=O)N(Cc2ccccc2)c2ccccc23)cc1F (configuration not stated)	89% (inactive)
CCOC(=O)c1ccc(NC(=O)CC2Nc3ccccc3NC2=O)cc1 (configuration not stated)	62% (inactive)
CC1=C(C(=O)Nc2cccc(C(F)(F)F)c2)C2(CCCCCC2)OC1=O	32% (active)
CCCCOC(=O)c1ccc(NC2=NS(=O)(=O)c3ccccc32)cc1	66% (inactive)
COCCCNC(=O)Cn1cnc2sc(C)c(S(=O)(=O)N3CCC(C)CC3)c2c1=O	69% (inactive)
COc1ccc(NC(c2ccc(F)cc2)c2nnc(-c3ccccc3Cl)o2)cc1Cl (configuration not stated)	78% (inactive)
Cc1ccc(C)c(NC(=O)Cn2c(SCC(=O)NCc3ccccc3)nc3ccccc32)c1	101% (inactive)
CC1CCc2c(sc3nnn(CC(=O)Nc4cccc(C(F)(F)F)c4)c(=O)c23)C1 (configuration not stated)	70% (inactive)
COc1ccc2c(c1)c1c(c(=O)n(-c3cc(Cl)ccc3C)c(=O)n1CC(=O)N1CCCC1)n2C	83% (inactive)
CC1=Nc2cc(C(=O)NC3CCCC3)ccc2Sc2ccc(Cl)cc21	77% (inactive)
Brc1ccc(-c2ccc(CNCCSc3nnnn3-c3ccccc3)o2)cc1	67% (inactive)
COc1ccc(/C=C(\NC(=O)c2ccccc2)C(N)=O)cc1	79% (inactive)
Cc1cc(S(=O)(=O)N(C)Cc2ccccc2)ccc1-n1cnnn1	81% (inactive)
Cc1cccc(NC(=O)Nc2ccc(Br)cc2)n1	126% (inactive)

SMILES	survival
CCCCn1nc(CC(=O)O)c2ccccc2c1=O	83% (inactive)
COC(=O)c1c(NC(=O)c2nc(SC)ncc2Cl)sc2c1CCCC2	85% (inactive)
Cc1ccc(-c2onc(C)c2C)cc1S(=O)(=O)NC1CCC(C)CC1 (configuration not stated)	82% (inactive)
CC(C)Oc1ccc(C(=O)N2CCN(CCc3ccccn3)CC2)cc1	68% (inactive)
COc1ccc(C)cc1S(=O)(=O)N1CCN(c2cccc(Cl)c2)CC1	59% (inactive)
COc1cccc(C(=O)COC(=O)c2cc(-c3cccs3)nc3ccccc23)c1	54% (inactive)
O=C(Nc1sc2c(c1C(=O)N1CCCCC1)CCCC2)c1ccccc1Cl	69% (inactive)
CCc1ccc(NC(=O)Cn2c(=O)n(CCCC(=O)NCCc3ccc(OC)c(OC)c3)c(=O)c3ccccc32)cc1	77% (inactive)
O=C(NC1CCCC1)c1ccc2c(=O)n(Cc3ccccc3)c(SCc3ccccc3F)nc2c1	0% (active)
O=C(NC1CCCCCC1)C1CCN(C(=O)N2CCOc3ccccc32)CC1	76% (inactive)
CCOc1ccccc1N(CC)C(=O)c1noc2c1COc1ccc(C)cc1-2	67% (inactive)
CCCCCOC(=O)CSc1ncnc2sc3c(c12)CCC(C)C3 (configuration not stated)	-4% (active)
CCOC(=O)c1ccc(NC(=O)C(Cc2ccccc2)NS(=O)(=O)c2ccc(Br)s2)cc1 (configuration not stated)	90% (inactive)
COc1ccc(C(=O)Nc2nnc(SCc3cc(=O)n4cccc(C)c4n3)s2)cc1	72% (inactive)
COc1ccccc1NC(=O)N(Cc1cc2c(C)ccc(C)c2[nH]c1=O)CC1CCCO1 (configuration not stated)	94% (inactive)
O=C1C2CCCC1C(c1ccc3c(c1)OCO3)NC2c1ccc2c(c1)OCO2 (configuration not stated)	58% (inactive)
COc1cccc(C2=NN(C(C)=O)C(c3cn(-c4ccccc4)nc3-c3cccs3)C2)c1 (configuration not stated)	170% (inactive)
Cc1ccc(Cl)cc1-n1ncc2c(NCCC3=CCCCC3)ncnc21	91% (inactive)
COCCc1nn2c(=O)cc(COC(=O)COc3ccccc3C)nc2s1	73% (inactive)
O=C(Nc1cc(C(F)(F)F)ccc1Cl)c1cc(-c2cccs2)nc2ccccc12	86% (inactive)
CCC(C)n1c(SCC(=O)Nc2ccccc2C(=O)OC)nc2ccsc2c1=O (configuration not stated)	17% (active)
COc1ccc(NC(=O)c2ccc(-c3cccc(Cl)c3C)o2)cc1	16% (active)
COc1cccc(NC(=O)C(Cc2ccccc2)NS(=O)(=O)c2ccc3c(c2)c(=O)n(C)c(=O)n3C)c1 (configuration not stated)	79% (inactive)
CCOC(=O)c1cc(OC(=O)c2ccccc2OC)n(-c2ccccc2)n1	54% (inactive)
Cc1cccc(C)c1OCCn1c(CCNC(=O)C2CCCCC2)nc2ccccc21	57% (inactive)
CCOc1ccc(C2CC(=O)Nc3nc(SCc4ccccc4C)[nH]c(=O)c32)cc1OC (configuration not stated)	103% (inactive)

SMILES	survival
O=C(CSc1nc(Nc2ccc(F)cc2)c2ccccc2n1)c1ccc(F)cc1	124% (inactive)
COc1ccccc1NC(=O)c1c(NC(=O)c2ccccc2F)sc2c1CCC2	136% (inactive)
CCCCc1nn2c(=O)cc(COC(=O)c3cccc(Cl)c3)nc2s1	67% (inactive)
Cc1ccnc(NC(c2ccccc2F)c2ccc3cccnc3c2O)c1 (configuration not stated)	-1% (active)
Cc1cccc(NS(=O)(=O)c2ccc3c(c2)[C@H]2C=CC[C@H]2[C@@H](c2ccc(F)cc2)N3)c1	39% (active)
CC1=C(C(=O)OCc2ccc(C)cc2)C(c2ccccc2C(F)(F)F)CC(=O)N1 (configuration not stated)	124% (inactive)
COc1ccccc1OCCCCn1c(C2CC(=O)N(c3ccccc3Cl)C2)nc2ccccc21 (configuration not stated)	61% (inactive)
CCc1ccc(C(=O)c2cn(CC(=O)Nc3ccc(OC)cc3)c3cc4c(cc3c2=O)OCO4)cc1	81% (inactive)
CC(=O)c1ccc(NC(=O)Cn2cc(S(=O)(=O)Cc3ccccc3Cl)c3ccccc32)cc1	74% (inactive)
CCc1ccc(NC(=O)CCc2c(C)nc3nc(-c4cc(OC)cc(OC)c4)nn3c2C)cc1	111% (inactive)
CC(=O)Nc1ccc(NC(=O)CSc2nc3ccccc3nc2N2CCOCC2)cc1	83% (inactive)
COc1ccc(OC)c(NC(=O)c2cc(S(=O)(=O)NCCc3ccc(Cl)cc3)ccc2F)c1	70% (inactive)
Cc1ccc2cc(C(c3nnnn3C3CCCC3)N3CCCc4ccccc43)c(=O)[nH]c2c1 (configuration not stated)	97% (inactive)
Cc1ccc(CN(Cc2cccn2-c2nnc(N3CCCC3=O)s2)C(=O)Nc2ccccc2Cl)cc1	104% (inactive)
OCCn1nnnc1-c1ccccc1	85% (inactive)
CCCCOc1cccc(C(=O)Nc2cc(NC(=O)c3ccco3)ccc2OC)c1	23% (active)
Cc1ccc(NC(=O)[C@H](Cc2ccccc2)N2Cc3ccccc3C2=O)cc1	81% (inactive)
O=C1CN(C(=O)c2ccc(S(=O)(=O)N3CCCCC3)cc2)C(c2ccc(F)cc2)c2cc(Cl)ccc2N1 (configuration not stated)	62% (inactive)
CCOC(=O)N1CCN(Cc2nc3cc(NC(=O)CC)ccc3n2C(C)C)CC1	100% (inactive)
Cc1ccc(C(=O)c2cn(Cc3c(F)cccc3Cl)c3nc(C)ccc3c2=O)cc1	62% (inactive)
COc1ccc(CCn2c(=O)c3cccnc3n(CC(=O)Nc3c(C)cc(C)cc3C)c2=O)cc1OC	90% (inactive)
O=C1CN(C(=O)c2ccc(S(=O)(=O)N3CCCCC3)cc2)C(c2ccc(F)cc2)c2cc(Br)ccc2N1 (configuration not stated)	77% (inactive)
Cc1ccc(NC(=O)Cn2cc(C(=O)C3CCCCC3)c3ccccc32)c(C)c1	78% (inactive)
COc1ccc(OC)c(CNC(=O)C2CCN(S(=O)(=O)c3cn(C)cn3)CC2)c1	83% (inactive)
